Here are results for 40 molecules from ChEMBL document CHEMBL3433997, “St. Jude Leishmania screening dataset” (2016).

Each structure is given as a SMILES string.

Chain of Solute carrier family 2, facilitated glucose transporter member 1 (Homo sapiens) (P11166 whole entry): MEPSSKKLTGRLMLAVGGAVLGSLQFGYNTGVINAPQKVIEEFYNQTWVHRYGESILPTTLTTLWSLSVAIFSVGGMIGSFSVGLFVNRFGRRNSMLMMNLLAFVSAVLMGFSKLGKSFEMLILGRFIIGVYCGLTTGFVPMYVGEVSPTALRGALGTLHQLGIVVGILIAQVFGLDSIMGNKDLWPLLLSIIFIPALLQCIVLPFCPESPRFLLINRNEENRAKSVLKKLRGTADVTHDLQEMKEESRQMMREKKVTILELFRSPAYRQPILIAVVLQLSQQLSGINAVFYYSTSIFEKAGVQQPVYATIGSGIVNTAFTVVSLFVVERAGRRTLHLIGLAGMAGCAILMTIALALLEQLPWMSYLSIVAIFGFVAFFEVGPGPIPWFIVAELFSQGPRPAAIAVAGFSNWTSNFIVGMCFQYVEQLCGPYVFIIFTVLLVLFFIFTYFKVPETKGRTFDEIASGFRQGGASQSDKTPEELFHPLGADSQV

One experiment has as its target Solute carrier family 2, facilitated glucose transporter member 1 (Homo sapiens) (UniProt P11166). In words: ST_JUDE_LEISH: Cytotoxicity at 2uM final concentration against transgenic Leishmania Mexicana promastigotes LmGLUT1 that are glucose transport deficient and complemented with the human glucose transporter GLUT1. Activity is measured by DNA content using SYBR green in vitro. The class given is functional.
The inhibition is the relative decrease from the control value, in per cent. As for `c1cc2[nH]c(CCc3nc4cc(C5=NC6CCCCC6N5)ccc4[nH]3)nc2cc1C1=NC2CCCCC2N1` (stereo not given), the inhibition is 19.7%.

Consider `CN1CCN(c2ccnc3ccc(NC(=O)Nc4ccc(-c5ccncc5)c5ccccc45)cc23)CC1`, for which the inhibition worked out at 3.36%.

As for `CN(C)c1nc2cc(-n3cnc4cc(-c5ccc(Cl)cc5)sc4c3=O)ccc2n1CCCN1CCCCC1`, the inhibition is 9.33%.

Consider `Fc1cccc(COc2ccc(Nc3ncnc4sc(C#CC5CCCCN5)cc34)cc2Cl)c1` (stereo not given), for which the inhibition is 3.03%.

In the case of `Cc1cc(=NN=Cc2ccccc2F)c2cccc(C)c2[nH]1`, the inhibition is 3.9%.

On to `O=C(Nc1cccc(-c2cccc(-c3nc4ccccc4[nH]3)c2)c1)c1ccncc1`, for which the inhibition was 4.03%.

Consider `O=C(NCC1CCC(CNCCc2ccccc2)CC1)Nc1ccc(Cl)c(Cl)c1` (stereo not given), for which the inhibition was -0.7%.

Consider `CC1(C)CN(CCC2CCC(NC(=O)/C=C/c3ccc(F)cc3F)CC2)Cc2ccc(C#N)cc21` (stereo not given), for which the inhibition was 2.36%.

`Cc1cc2ccc(/C=C/C(=O)NC3CCC(CCN4CCc5ccc(C#N)cc5CC4)CC3)cc2[nH]1` (stereo not given): the inhibition was 4.47%.

`CN(Cc1ccccc1)C1CCN(c2cc(NC(=O)c3cccc(F)c3)ccn2)CC1`: the inhibition was determined as 6.87%.

Turning to `C=CCOC(=O)O[C@@H]1[C@@H](OC(=O)OCC=C)[C@@H](OC)O[C@H](COC(c2ccccc2)(c2ccccc2)c2ccccc2)[C@H]1OC(=O)OCC=C`, the inhibition was found to be 4.46%.

With `CCOC(=O)NCCSC(C)(C)[C@H](NC(=O)[C@H](Cc1cc2ccccc2s1)[C@H](CC)N(O)C=O)C(=O)Nc1nccs1`, the inhibition was 0.32%.

Consider `CC(C)(CNC(=O)/C=C/c1ccc(Cl)c(Cl)c1)CNc1cc(=O)c2ccccc2[nH]1`, for which the inhibition was -0.77%.

`CC(=O)Nc1cccc(C(=O)Nc2cccc(-c3cccc(-c4nc5cc(F)ccc5[nH]4)c3)c2)c1`: the inhibition was determined as 3.73%.

On to `C=CCNc1cc(-c2ccccn2)nc(-c2ccccn2)n1`, for which the inhibition amounted to 31.9%.

Regarding `FC(F)(F)c1cccc(Nc2nc(-c3ccccc3)nc3ncccc23)c1`, the inhibition was 3.41%.

As for `CCC(CC)(CCC#N)CN(C[C@@H](O)[C@H](Cc1ccccc1)NC(=O)OC(C)(C)C)S(=O)(=O)c1ccc(OC)cc1`, the inhibition is -0.65%.

Regarding `COc1cc(C(=O)NC2CCN(Cc3ccccc3)CC2)ccc1-c1nc2cc(Cl)c(C)cc2[nH]1`, the inhibition came out at 10.1%.

On to `Cn1c(NC2CCN(CC3CCN(C(=O)/C=C/c4ccc(Cl)c(Cl)c4)CC3)CC2)nc2ccccc21`, for which the inhibition is 49.9%.

As to `Cc1nnc(-c2ccc3ccccc3c2)c2cn(-c3cccc([N+](=O)[O-])c3)nc12`, the inhibition was 5.1%.

In the case of `COC(=O)Cc1ccc(N)c2ccccc12`, the inhibition is -0.85%.

On to `COc1ccc2c(c1)CC(NCc1ccc(-c3ccc4nc[nH]c4c3)cc1)C2` (stereo not given), for which the inhibition is 4.22%.

On to `Cc1cccc2nc(-c3cccc(-c4ccc(NC(=O)C(C)C(=O)NC(C)C)cc4)c3)[nH]c12` (stereo not given), for which the inhibition worked out at 0.75%.

On to `CC(CO)(CO)NCc1cc2c3ccccc3c(CNC(C)(CO)CO)cc2c2ccccc12`, for which the inhibition worked out at 5.4%.

`COc1ccc(CNCc2cccc(-c3cccc(-c4nc5cc(F)ccc5[nH]4)c3)c2)cc1`: the inhibition is 2.28%.

For `COc1ccc2ncc(C#N)c(CCN3CCC(NCc4ccc5c(n4)NC(=O)CS5)CC3)c2n1`, the inhibition is 3.43%.

In the case of `COc1cc(C)cc(CN2CCC(Cc3ccccc3)CC2)c1O`, the inhibition came out at 0.53%.

Take `Oc1ccc(CCNc2nc(NCc3ccccc3Oc3ccc(C(F)(F)F)cc3)nc(N3CCNCC3)n2)cc1`: the inhibition was -0.98%.

`S=C(Nc1ccc(Cl)cc1)Nc1ccc(Nc2ccccc2)cc1`: the inhibition is 6.97%.

Regarding `COc1ccccc1C1CCN(C2CCC(NC(=O)c3ccc4[nH]c(-c5ccc(C)cc5)nc4c3)CC2)CC1` (stereo not given), the inhibition is 1.55%.

`Cc1cccc2nc(-c3ccc(-c4ccc(NC(=O)Nc5ccc(Cl)cc5)cc4)cc3)[nH]c12`: the inhibition is -1.7%.

For the molecule `c1ccc(-c2cc(NCCNc3cc(-c4ccccc4)nc4ccccc34)c3ccccc3n2)cc1`, the inhibition was -1.99%.

Turning to `Cc1cc(C)c(C)c(OCCCON2C(=N)N=C(N)NC2(C)C)c1C`, the inhibition is 1.55%.

Consider `O=C(Nc1cccc(C(F)(F)F)c1)Nc1ccc(Cl)c(C(F)(F)F)c1`, for which the inhibition is -1.34%.

Take `O=C(COc1cnc2ccccc2n1)Nc1ccccc1Sc1ccc(Cl)cc1`: the inhibition amounted to 4.91%.

As to `CC(C)C[C@H](Nc1ccnc(NCC2CCCCC2)n1)C(=O)NCCc1ccccc1`, the inhibition turned out to be 3.1%.

Take `NCCC(=O)Nc1ccc(-c2cnc3[nH]cc(-c4ccc(C(=O)O)cc4)c3c2)cn1`: the inhibition is 1.05%.

Consider `COc1ccccc1CNc1ccnc(N2CC(Oc3ccc(F)cc3)C2)n1`, for which the inhibition was -2.09%.

For `CN1CCCN(c2ccnc3cc4c(cc23)N(C(=O)c2ccc(Cl)cc2Cl)CC4)CC1`, the inhibition is -0.4%.

Turning to `COc1ccc(NC(=O)c2cc(-c3ccc(NC(C)=O)cc3)cnc2N)cc1`, the inhibition came out at 2.25%.

For another experiment, the target named is Hexose transporter 1 (Plasmodium falciparum) (UniProt O97467). In words: ST_JUDE_LEISH: Cytotoxicity at 2uM final concentration against transgenic Leishmania Mexicana promastigotes LmPfHT that are glucose transport deficient and complemented with the Plasmodium falciparum hexose transporter. Activity is measured by DNA content using SYBR green in vitro. The class given is functional.
Take `c1cc2[nH]c(CCc3nc4cc(C5=NC6CCCCC6N5)ccc4[nH]3)nc2cc1C1=NC2CCCCC2N1` (stereo not given): the inhibition stood at 18.5%.

As for `CN1CCN(c2ccnc3ccc(NC(=O)Nc4ccc(-c5ccncc5)c5ccccc45)cc23)CC1`, the inhibition amounted to 0.39%.

`CN(C)c1nc2cc(-n3cnc4cc(-c5ccc(Cl)cc5)sc4c3=O)ccc2n1CCCN1CCCCC1`: the inhibition was found to be 10.8%.

As for `Fc1cccc(COc2ccc(Nc3ncnc4sc(C#CC5CCCCN5)cc34)cc2Cl)c1` (stereo not given), the inhibition was found to be 1.13%.

For the molecule `Cc1cc(=NN=Cc2ccccc2F)c2cccc(C)c2[nH]1`, the inhibition was found to be 5.38%.

On to `O=C(Nc1cccc(-c2cccc(-c3nc4ccccc4[nH]3)c2)c1)c1ccncc1`, for which the inhibition came out at 4.7%.

On to `O=C(NCC1CCC(CNCCc2ccccc2)CC1)Nc1ccc(Cl)c(Cl)c1` (stereo not given), for which the inhibition was -1.96%.

On to `CC1(C)CN(CCC2CCC(NC(=O)/C=C/c3ccc(F)cc3F)CC2)Cc2ccc(C#N)cc21` (stereo not given), for which the inhibition is 1.97%.

Regarding `Cc1cc2ccc(/C=C/C(=O)NC3CCC(CCN4CCc5ccc(C#N)cc5CC4)CC3)cc2[nH]1` (stereo not given), the inhibition amounted to 5.55%.

Take `CN(Cc1ccccc1)C1CCN(c2cc(NC(=O)c3cccc(F)c3)ccn2)CC1`: the inhibition turned out to be 8.73%.

Consider `C=CCOC(=O)O[C@@H]1[C@@H](OC(=O)OCC=C)[C@@H](OC)O[C@H](COC(c2ccccc2)(c2ccccc2)c2ccccc2)[C@H]1OC(=O)OCC=C`, for which the inhibition stood at 3.53%.

In the case of `CCOC(=O)NCCSC(C)(C)[C@H](NC(=O)[C@H](Cc1cc2ccccc2s1)[C@H](CC)N(O)C=O)C(=O)Nc1nccs1`, the inhibition came out at 0.28%.

Take `CC(C)(CNC(=O)/C=C/c1ccc(Cl)c(Cl)c1)CNc1cc(=O)c2ccccc2[nH]1`: the inhibition is 0.05%.

Consider `CC(=O)Nc1cccc(C(=O)Nc2cccc(-c3cccc(-c4nc5cc(F)ccc5[nH]4)c3)c2)c1`, for which the inhibition is 3.51%.

As for `C=CCNc1cc(-c2ccccn2)nc(-c2ccccn2)n1`, the inhibition came to 9.08%.

In the case of `FC(F)(F)c1cccc(Nc2nc(-c3ccccc3)nc3ncccc23)c1`, the inhibition is 2.83%.

`CCC(CC)(CCC#N)CN(C[C@@H](O)[C@H](Cc1ccccc1)NC(=O)OC(C)(C)C)S(=O)(=O)c1ccc(OC)cc1`: the inhibition is 0.74%.

Regarding `COc1cc(C(=O)NC2CCN(Cc3ccccc3)CC2)ccc1-c1nc2cc(Cl)c(C)cc2[nH]1`, the inhibition came to 9.26%.

As for `Cn1c(NC2CCN(CC3CCN(C(=O)/C=C/c4ccc(Cl)c(Cl)c4)CC3)CC2)nc2ccccc21`, the inhibition was 13.8%.

With `Cc1nnc(-c2ccc3ccccc3c2)c2cn(-c3cccc([N+](=O)[O-])c3)nc12`, the inhibition was found to be 3.95%.

As to `COC(=O)Cc1ccc(N)c2ccccc12`, the inhibition is -0.46%.

With `COc1ccc2c(c1)CC(NCc1ccc(-c3ccc4nc[nH]c4c3)cc1)C2` (stereo not given), the inhibition came to 2.21%.

Consider `Cc1cccc2nc(-c3cccc(-c4ccc(NC(=O)C(C)C(=O)NC(C)C)cc4)c3)[nH]c12` (stereo not given), for which the inhibition was 2.05%.

In the case of `CC(CO)(CO)NCc1cc2c3ccccc3c(CNC(C)(CO)CO)cc2c2ccccc12`, the inhibition is 2.65%.

As for `COc1ccc(CNCc2cccc(-c3cccc(-c4nc5cc(F)ccc5[nH]4)c3)c2)cc1`, the inhibition worked out at 0.55%.

Consider `COc1ccc2ncc(C#N)c(CCN3CCC(NCc4ccc5c(n4)NC(=O)CS5)CC3)c2n1`, for which the inhibition came out at 6.45%.

For the molecule `COc1cc(C)cc(CN2CCC(Cc3ccccc3)CC2)c1O`, the inhibition is 0.17%.

On to `Oc1ccc(CCNc2nc(NCc3ccccc3Oc3ccc(C(F)(F)F)cc3)nc(N3CCNCC3)n2)cc1`, for which the inhibition was -1.74%.

Regarding `S=C(Nc1ccc(Cl)cc1)Nc1ccc(Nc2ccccc2)cc1`, the inhibition came out at 5.37%.

Regarding `COc1ccccc1C1CCN(C2CCC(NC(=O)c3ccc4[nH]c(-c5ccc(C)cc5)nc4c3)CC2)CC1` (stereo not given), the inhibition turned out to be 3.38%.

Turning to `Cc1cccc2nc(-c3ccc(-c4ccc(NC(=O)Nc5ccc(Cl)cc5)cc4)cc3)[nH]c12`, the inhibition turned out to be 1.17%.

On to `c1ccc(-c2cc(NCCNc3cc(-c4ccccc4)nc4ccccc34)c3ccccc3n2)cc1`, for which the inhibition was determined as 6.2%.

For the molecule `Cc1cc(C)c(C)c(OCCCON2C(=N)N=C(N)NC2(C)C)c1C`, the inhibition is -0.22%.

As for `O=C(Nc1cccc(C(F)(F)F)c1)Nc1ccc(Cl)c(C(F)(F)F)c1`, the inhibition is -2.17%.

As for `O=C(COc1cnc2ccccc2n1)Nc1ccccc1Sc1ccc(Cl)cc1`, the inhibition was 3.31%.

For `CC(C)C[C@H](Nc1ccnc(NCC2CCCCC2)n1)C(=O)NCCc1ccccc1`, the inhibition worked out at 0.57%.

`NCCC(=O)Nc1ccc(-c2cnc3[nH]cc(-c4ccc(C(=O)O)cc4)c3c2)cn1`: the inhibition came out at 1.74%.

As to `COc1ccccc1CNc1ccnc(N2CC(Oc3ccc(F)cc3)C2)n1`, the inhibition worked out at 0.57%.

Consider `CN1CCCN(c2ccnc3cc4c(cc23)N(C(=O)c2ccc(Cl)cc2Cl)CC4)CC1`, for which the inhibition stood at 2.07%.

As to `COc1ccc(NC(=O)c2cc(-c3ccc(NC(C)=O)cc3)cnc2N)cc1`, the inhibition was 2.66%.
